NTR1 ag = agonists of human NTR1, primary screen, imaging, U2OS cells, beta-arrestin-GFP, high content; AID 493036, 2011; NTR1-U2OS beta-arrestin-GFP spot imaging, agonist mode; 330,000 compounds, 0.17% hits; Neurotensin receptor type 1 (Homo sapiens), P30989; activation, % at 20 µM;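 active = activation at or above 40% of the spot to cytoplasm intensity ratio, with at least 20 cells analyzed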
ANO1 activ = TMEM16A chloride channel activators or potentiators, primary screen, cell-based, HTS | B-score at 10 µM | 340,000 compounds, 0.3% hits | HEK293 TMEM16A/YFP-H148Q/I152L, iodide quench fluorescence; hits give low values;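 active = fluorescence-ratio B-score plate-corrected deviation score at least 3 library SD below zero, with starting fluorescence score within 5 deviations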;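 note: channel opened by trigger with iodide after compound preincubation; score built on the fluorescence ratio of max minus min over baseline; more negative score means more quench and so TMEM16A activation or potentiation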
ANO1 block = TMEM16A chloride channel inhibitors, primary screen, cell-based, HTS; Anoctamin-1 (Mus musculus), Q8BHY3; AID 588511, 2011; 310,000 compounds, 1.2% hits; HEK293 TMEM16A/YFP iodide influx fluorescence, ionomycin; normalized B-score (activity score, 25-100; higher = stronger inhibition) at 10 µM;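 active = ratio plate-corrected score three or more library SD toward inhibition, starting fluorescence score within five deviations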;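 note: score derived from kinetic fluorescence span divided by baseline fluorescence per well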
CHO-K1 Ca PAM = nonselective calcium activators in parental CHO-K1 cells, primary screen, counter-screen for M1 PAM project, cell-based, Fluo-8 calcium fluorescence, full deck, 1536-well | ATP EC20; 0% at ATP EC20, 100% at ATP max | activation, % at 3 µM | 360,000 compounds, 0.02% hits | AID 602247, 2012;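 active = activation above the run cutoff, the mean activation of all test compounds plus 3 SD, cut at about 40% in these data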;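 note: peak over basal fluorescence ratio in a 140 s read after ATP addition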
CHO-K1 Ca antag = nonselective inhibitor or artifact in parental CHO-K1 cells; ATP-induced calcium, Fluo-8 fluorescence; 360,000 compounds, 0.6% hits; inhibition, % at 3 µM;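 active = inhibition above a per-plate cutoff, the plate's mean sample inhibition plus 3 SD, cut at about 24% in these data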
CHO-K1 Ca ag = counter-screen for M1 agonists: effect in parental CHO-K1 cells; 360,000 compounds, 0.48% hits; Fluo-8 calcium fluorescence; scaled to maximal ATP response, vehicle zero; activation, % at 3 µM; in the data active = activation above about 15%;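 note: untransfected CHO-K1 host cells lacking M1 receptor as counterscreen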
Each line names hits and unclear results; the compound was inactive in the other large screens. Rows were chosen to be rich in hits. Some 2.2% of all compounds tested hit in one or more screens of this group.

CC/C(=N\NC(=O)CSc1ncccn1)c1ccc2c(c1)OCCO2	CHO-K1 Ca antag 25.6
Cc1cc(C(=O)CSc2cccc[n+]2[O-])c(C)n1-c1ccc(OC(F)F)cc1	none
CCCCOC(=O)CSc1nc(N)c(C#N)c(-c2ccc(OCC)cc2)c1C#N	CHO-K1 Ca antag 26.8
COC(=O)N(C)C[C@@H]1OCc2cnnn2CCCC(=O)N([C@H](C)CO)C[C@H]1C	none (no result: NTR1 ag, ANO1 activ, ANO1 block)
Cc1cc(C)n2nc(SCC(=O)NC(=O)c3ccccc3Cl)nc2n1	none (no result: ANO1 block)
CCN(CC)S(=O)(=O)c1ccc2oc(C(=O)NCCN3CCOCC3)c(C)c2c1	none
CCc1nc2ccc(C(=O)NCCN3CCNC3=O)cn2c1N(CCC(C)C)CCN(C)C	none (no result: NTR1 ag, ANO1 activ, ANO1 block)
O=C(Nc1ccccc1Cl)c1ccc(COc2ccc3c(c2)CCC3)cc1	ANO1 activ -7.4
COc1cc(C)ccc1OCc1cc(C(=O)N(Cc2c(C)nn(C)c2C)C2CC2)no1	CHO-K1 Ca ag 18
Cc1ccccc1N(CC(=O)N/N=C/c1ccc(Cl)cc1)C(=O)c1ccccc1	CHO-K1 Ca antag 26
C[C@@H]1OC(C2CCCCC2)N(C)[C@H]2C[C@H]3c4[nH]c5ccccc5c4CCN3C[C@@H]12 (stereo partly specified)	CHO-K1 Ca antag 24 (no result: NTR1 ag, ANO1 activ, ANO1 block)
CC(CCc1ccccc1)NC(=O)COC(=O)c1ccc([N+](=O)[O-])cc1 (stereo unspecified)	none
CCOCCCn1c(SCC(=O)Nc2ccccc2)nc2ccccc2c1=O	CHO-K1 Ca antag 35
O=C(c1ccccc1NS(=O)(=O)c1ccc(F)cc1)N1CCCCC1	none
CC1(C(=O)NS(=O)(=O)c2ccc3c(c2)CCO3)CCN1C(=O)COc1ccc(Cl)cc1 (stereo unspecified)	none (no result: NTR1 ag, ANO1 activ, ANO1 block)
CCOc1cc(CNn2cnnc2)cc(Br)c1OCC(=O)NC1CCCCC1	CHO-K1 Ca antag 29
O=S(=O)(Nc1cccnc1Cl)c1ccc(-c2ccccc2)cc1	none
Cc1ccccc1S(=O)(=O)NC(=O)C1(C)CCN1C(=O)C1(c2ccc(Cl)cc2)CCC1 (stereo unspecified)	none (no result: NTR1 ag, ANO1 activ, ANO1 block)
Cc1ccc(S(=O)(=O)NCCCNc2ccc([N+](=O)[O-])cc2)cc1	CHO-K1 Ca ag 20.6
CCCOc1ccc(-c2c(C(=O)N/N=C/c3ccc(OCC)cc3)nnn2-c2nonc2N)cc1	CHO-K1 Ca antag 26
O=C(NCC(Cl)c1ccc2ccccc2c1)c1c(F)cccc1F (stereo unspecified)	CHO-K1 Ca ag 20
NC(c1ccccc1)c1csc(Nc2ccc(S(N)(=O)=O)cc2)n1 (stereo unspecified)	none (no result: NTR1 ag, ANO1 activ, ANO1 block)
CC(=O)c1ccc(S(=O)(=O)N2CCN(c3nc(-c4cccnc4)nc4ccccc34)CC2)cc1	none (no result: ANO1 block)
CCCCCC(=O)N1C[C@@H](O)[C@H](n2cc(COC(=O)c3ccccc3)nn2)C[C@@H]1c1ccc(OC)cc1	none (no result: NTR1 ag, ANO1 activ, ANO1 block)
Cc1cc(C)c2cc(CN(CCO)C(=O)Nc3ccc(F)cc3)c(=O)[nH]c2c1	CHO-K1 Ca antag 25.8
Cc1c(N(C)C(=O)c2ccccc2F)c(=O)n(-c2ccccc2)n1C	ANO1 activ -6.53
CN1/C(=C\C=C2/SC(=S)NC2=O)C(C)(C)c2ccccc21	CHO-K1 Ca antag 59.1, CHO-K1 Ca ag 71.9
CCOc1ccc(S(=O)(=O)N2CCC(C(=O)N3CCc4ccccc4C3)CC2)cc1	none
N/C(=N\OC(=O)COc1ccc(Cl)cc1Br)c1ccncc1	ANO1 activ -39 (no result: NTR1 ag, ANO1 block)
COc1ccc(C(=O)OCC(=O)Nc2cccc(C(C)=O)c2)c(OC)c1OC	CHO-K1 Ca ag 16.2
COCCNC(=O)Cn1ncc2ccsc2c1=O	ANO1 activ -11
O=C(Nc1ccc(F)c(Cl)c1)c1cc(C2CCCCN2C(=O)c2ccccc2)on1 (stereo unspecified)	none (no result: NTR1 ag, ANO1 activ, ANO1 block)
O=C(NCC(c1cccs1)N1CCOCC1)c1ccccc1NS(=O)(=O)c1cccc([N+](=O)[O-])c1 (stereo unspecified)	none
CC(C)C#Cc1ccc2c(c1)O[C@@H](CN(C)S(=O)(=O)c1cn(C)cn1)[C@@H](C)CN([C@H](C)CO)S2(=O)=O	none (no result: NTR1 ag, ANO1 activ, ANO1 block)
COc1ccc(-c2ccc3c(c2)C2CC3CCN2)cc1 (stereo unspecified)	none (no result: NTR1 ag, ANO1 activ, ANO1 block)
COc1ccc(N2C[C@H](C)[C@@H](CC(=O)Nc3ccc(Br)cc3)C2=O)cc1	CHO-K1 Ca antag 25 (no result: NTR1 ag, ANO1 activ, ANO1 block)
NC(=O)C1=C[C@@H](c2ccccc2)C[C@@H](OCc2ccc(CO)cc2)O1	none

Compound activity as filed in PubChem.
